Assay outcomes deposited in PubChem by several laboratories.
RN4220 kill: growth inhibition of S. aureus RN4220, primary screen, OD600 | 16 h | inhibition, % (concentration not given with the values) | 330,000 compounds, 0.33% hits; in the data active means inhibition above about 85%;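 further: plate controls were untreated cells for no effect and reference antibiotic for full effect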
ugtP null kill: growth inhibition of ugtP-null S. aureus, primary screen, RN4220 ugtP deletion, OD600; growth inhibition, % (test concentration not listed); 16 h; AID 1259309, 2017; 330,000 compounds, 0.54% hits; in the data active means growth inhibition above about 68%;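 further: plate controls were untreated wells for no effect and antibiotic for full effect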
Mtb hypoxia inh: PubChem AID 1159583. M. tuberculosis hypoxia-regulated fluorescent reporter, fluorescence. fluorescence inhibition, % (concentration not given with the values). 300,000 compounds, 0.1% hits; in the data active means fluorescence inhibition mostly above about 23%, no sharp cut-off; inactive means mostly below about 17%
MazEF act: activators of E. coli MazEF toxin-antitoxin RNase, primary screen, biochemical, fluorescence, uHTS; Endoribonuclease toxin MazF (Escherichia coli (strain K12)), P0AE70; FAM/BHQ RNA-DNA oligo cleavage fluorescence, 5 h; activation, % at 20 µM; 350,000 compounds, 0.32% hits; AID 504720, 2011; in the data active means activation above about 50%
TcdB inh: TcdB glycohydrolase inhibitors, primary screen, biochemical, single point, plate reader; inhibition, % at 9.99 µM; 350,000 compounds, 0.24% hits; AID 652162, 2013; TcdB glycohydrolase enzymatic assay; Toxin B (Clostridioides difficile), P18177; in the data active means inhibition above about 10%
PfHsp40 rescue: rescue of yeast from PfHsp40 toxicity, primary screen, S. cerevisiae, ATP luminescence; S. cerevisiae expressing PfHsp40, growth rescue; growth rescue, % at 12.5 µM; 340,000 compounds, 0.68% hits; in the data active means growth rescue above about 28%, passing the limit was not always enough;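 further: yeast W303a lacking pdr1 and pdr3 grown in galactose medium; growth measured after three days at 30 °C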
* marks the source's active call; other numbers are inactive results. The list is not random: actives were taken first. Their share in the collection is about 1.3%.

CCCNC(=O)C=Cc1ccc(S(=O)(=O)Nc2ccccc2OC)cc1 was read as RN4220 kill 3.9, ugtP null kill -1.5 and Mtb hypoxia inh -0.2.
O=C(CSc1cccc2cccnc12)N/N=C/c1ccc(F)cc1 was read as MazEF act 7.5, TcdB inh 11.1* and PfHsp40 rescue -1.8.
`CCC(=O)NC(c1cccs1)c1ccc2cccnc2c1O` (configuration not stated) gave RN4220 kill 8.6, ugtP null kill 11.4, Mtb hypoxia inh 15.6, MazEF act 5.3, TcdB inh 1.4 and PfHsp40 rescue 1.1.
`S=C1SCN(Cc2cccnc2)CN1Cc1cccnc1` gave MazEF act 11.2, TcdB inh 0.0 and PfHsp40 rescue 309.2*.
Screening O=C(c1ccc2c(c1)OCO2)N1CC(=O)N2[C@H](C1)[C@H](c1ccc(C#Cc3ccccc3)cc1)[C@@H]2CO returned TcdB inh 0.5.
For CC1C(=O)NN=C1c1ccc([N+](=O)[O-])cc1 (configuration not stated) the results were MazEF act 0.5, TcdB inh 10.5* and PfHsp40 rescue -1.7.
`COc1ccc(-c2ccc([C@@H]3[C@@H](C#N)N(C(=O)c4cccnc4)[C@H]3CO)cc2)cc1` gave TcdB inh 0.8.
Screening COc1ccccc1/C=C/C(=O)OCC(=O)NCc1ccco1 returned RN4220 kill 2.3, ugtP null kill -2.7, Mtb hypoxia inh 6.3, MazEF act -2.7 and PfHsp40 rescue -0.2.
`Cc1noc(C)c1NC(=O)N(C)C[C@@H]1Oc2ccc(NC(=O)NC(C)C)cc2CC(=O)N([C@@H](C)CO)C[C@@H]1C` gave TcdB inh -5.3.
Screening O=C(c1cnc2ccc3ccccc3c2c1)c1cc(F)ccc1O returned RN4220 kill 18.3, ugtP null kill 0.6, Mtb hypoxia inh -1.1, MazEF act -11.6, TcdB inh 2.7 and PfHsp40 rescue 83.6*.
Screening CC[n+]1c(/C=C/C=C/N(C(C)=O)c2ccccc2)sc2cc(OC)ccc21 returned RN4220 kill -5.5, ugtP null kill -16.4, Mtb hypoxia inh -49.2, MazEF act 506.0* and TcdB inh -0.6.
Screening COc1ccc(/C=C/C(=O)OCC(=O)NC2CCCCC2C)c(OC)c1 (configuration not stated) returned RN4220 kill 4.6, ugtP null kill 87.2*, Mtb hypoxia inh 22.2, MazEF act 5.9, TcdB inh 0.7 and PfHsp40 rescue 0.2.
`O=C(O)[C@H]1CCCC[C@H]1C(=O)Nc1ccc(S(=O)(=O)N2CCCCC2)cc1` gave RN4220 kill 0.3, ugtP null kill 9.6, Mtb hypoxia inh 16.0, MazEF act 0.6, TcdB inh -1.3 and PfHsp40 rescue -0.1.
CON/C=N/C(=S)Nc1ncc(C(F)(F)F)cc1Cl was read as RN4220 kill 13.7, ugtP null kill -0.2, Mtb hypoxia inh 9.7, MazEF act 2.7, TcdB inh 1.0 and PfHsp40 rescue 0.2.
`CCCCN1C(=N)N([C@@H](CN2CCC[C@H]2CN2C(N)=NC[C@@H]2Cc2ccccc2)C(C)C)C[C@H]1Cc1ccccc1` gave MazEF act 20.8, TcdB inh 2.1 and PfHsp40 rescue 2.8.
For COC(=O)c1cc(Br)ccc1-c1ccc(/C=N/n2nnnc2N)o1 the results were MazEF act 53.7* and PfHsp40 rescue -1.1.
For Cc1ccc(-c2nc(Nc3cccc(O)c3)c3ccccc3n2)cc1 the results were RN4220 kill 60.6, ugtP null kill 67.1, Mtb hypoxia inh 5.2, MazEF act 14.7, TcdB inh 2.6 and PfHsp40 rescue 30.1*.
Screening O=C(Cc1ccc(Cl)cc1)NN=Cc1ccncc1 returned RN4220 kill 6.0, ugtP null kill 8.5 and Mtb hypoxia inh -1.1.
`CC[C@@H](C(=O)[C@@H](C)[C@@H](O)[C@H](C)CCc1ccc(C)c(O)c1C(=O)O)[C@H]1O[C@](CC)([C@H]2CC[C@](O)(CC)[C@H](C)O2)C[C@@H]1C` gave MazEF act -6.3, TcdB inh 0.9 and PfHsp40 rescue 184.3*.
